Assay results: PubChem BioAssay (Tox21)
Inconclusive results are not listed. Active and inactive are the calls of the source. Unless noted, calls follow the shape of the dose curve; as a rule, active = well fitted curve in the direction sought with a large enough effect in the repeat runs; inconclusive = weak or mixed curves; inactive = no such curve, though single readings can be large; an effect the other way counts as inactive or inconclusive.

Legend:
[1] = qHTS assay to test for compound auto fluorescence at 535 nm (green) in HEK293 cells (AID 720680)
[2] = qHTS assay to test for compound auto fluorescence at 460 nm (blue) in HEK293 cell free culture (AID 720681)
Outline: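 Test compounds were pinned into cell-free culture medium (DMEM with 10% FBS) and fluorescence was read directly at Ex/Em 405/460 nm. Signals were expressed as fluorescence equivalents of triamterene, with DMSO vehicle as control.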

[3] = qHTS assay to test for compound auto fluorescence at 535 nm (green) in HEK293 cell free culture (AID 720682)
Outline: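 Fluorescein serves as the green reference fluorophore; each compound's intrinsic emission at 535 nm (excitation 485 nm) is reported as an equivalent amount of that dye, measured in serum-containing DMEM without cells.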

[4] = qHTS assay to test for compound auto fluorescence at 590 nm (red) in HEK293 cell free culture (AID 720683)
Outline: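 Tox21 10K library compounds were pinned into cell-free DMEM with 10% FBS and fluorescence was read at excitation 540 nm. Activity is expressed as Rose Bengal sodium equivalency.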

[5] = qHTS assay to test for compound auto fluorescence at 590 nm (red) in HepG2 cell free culture (AID 720684)
Outline: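 Measured in medium alone (MEM containing 10% FBS) following pintool addition of compound; emission at 590 nm with 540 nm excitation, referenced to Rose Bengal sodium.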

[6] = qHTS assay to test for compound auto fluorescence at 460 nm (blue) in HepG2 cell free culture (AID 720685)
Outline: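 Compound (23 nL) or DMSO pinned into cell-free MEM with 10% FBS; blue fluorescence read at 405/460 nm excitation/emission, expressed as auto-fluorescence equivalency to triamterene.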

[7] = qHTS assay to test for compound auto fluorescence at 535 nm (green) in HepG2 cell free culture (AID 720686)
[8] = qHTS assay to test for compound auto fluorescence at 460 nm (blue) in HepG2 cells (AID 720687)
Outline: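 Cells (2,000/well in MEM with 10% FBS) attached overnight at 37 C, then were exposed to compound or DMSO for 1 hr at 37 C, 5% CO2. Fluorescence read at Ex/Em 405/460 nm, expressed as triamterene-equivalent signal.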

[9] = biological target: Glucocorticoid receptor (Homo sapiens) (UniProt P04150); experiment: qHTS assay to identify small molecule agonists of the glucocorticoid receptor (GR) signaling pathway (AID 720691; active = well fitted activation curve with a large enough effect in the signal ratio in the repeat runs, not every such curve was filed as active; the % refers to the signal ratio)
Outline: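 qHTS in GR-bla HeLa cells: 4 h settling at 37 C/5% CO2, 18 h compound incubation at 37 C, 2 h LiveBLAzer B/G FRET substrate at room temperature, fluorescence intensity measured.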

[10] = biological target: Glucocorticoid receptor (Homo sapiens) (UniProt P04150); experiment: qHTS assay to identify small molecule antagonists of the glucocorticoid receptor (GR) signaling pathway (AID 720692; active = well fitted inhibition curve with a large enough effect in the signal ratio in the repeat runs, not every such curve was filed as active; the % refers to the signal ratio)
Outline: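 Inhibition of glucocorticoid signalling is measured in HeLa cells with a GRE-controlled beta-lactamase reporter; cells are co-treated with compound and 5 nM dexamethasone (final) for 18 h before FRET substrate readout.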

[11] = qHTS assay to identify small molecule antagonists of the glucocorticoid receptor (GR) signaling pathway - cell viability counter screen (AID 720693); also: nearly all actives have a fitted effect of over 55% in size
[12] = qHTS assay for identifying genotoxic compounds that show differential cytotoxicity against isogenic chicken DT40 cell lines with known DNA damage response pathways - wild type cell line (AID 743012); also: nearly all actives have a fitted effect of over 60% in size
Outline: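 First, wild type DT40 cells were plated at 300 per well and equilibrated about 0.5 h at 37 C/5% CO2. Next, compounds in DMSO were added and exposure lasted 40 h. Finally, CellTiter-Glo was added for 30 min at room temperature and luminescence recorded.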

[13] = qHTS assay for identifying genotoxic compounds that show differential cytotoxicity against isogenic chicken DT40 cell lines with known DNA damage response pathways - Rad54/Ku70 mutant cell line (AID 743015); also: nearly all actives have a fitted effect of over 60% in size
[14] = qHTS assay to identify small molecule antagonists of the androgen receptor (AR) signaling pathway - cell viability counter screen (AID 743033; also: nearly all actives have a fitted effect of over 45% in size)
[15] = qHTS assay to identify small molecule antagonists of the androgen receptor (AR) signaling pathway using the MDA cell line - cell viability counter screen (AID 743041; also: nearly all actives have a fitted effect of over 45% in size)
Outline: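 Viability counter screen run alongside the AR antagonist reporter: cells seeded 5 h before compound, R1881 added, 16 h incubation at 37C without CO2, fluorescent CellTiter-Fluor signal quantified.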

[16] = qHTS assay to identify small molecule antagonists of the thyroid receptor (TR) signaling pathway - cell viability counter screen (AID 743064); also: nearly all actives have a fitted effect of over 50% in size
Outline: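 Fluorescence from CellTiter-Fluor, added after 23.5 h exposure at 37 °C, reported viability of GH3.TRE-Luc cells co-treated with compound and 1 nM T3. Measured in the same wells as the luciferase TR readout.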

[17] = qHTS assay for identifying genotoxic compounds that show differential cytotoxicity against isogenic chicken DT40 cell lines with known DNA damage response pathways - Rev3 mutant cell line (AID 743014); also: nearly all actives have a fitted effect of over 55% in size
[18] = biological target: Androgen receptor (Homo sapiens) (UniProt P10275); experiment: qHTS assay to identify small molecule antagonists of the androgen receptor (AR) signaling pathway (AID 743035; active = well fitted inhibition curve with a large enough effect in the signal ratio in the repeat runs, not every such curve was filed as active; the % refers to the signal ratio)
Outline: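 Beta-lactamase FRET read (2 h RT incubation with LiveBLAzer B/G) following 16 h of compound plus R1881 treatment of AR-UAS-bla HEK293 cells, which had been pre-incubated 4 h at 37C.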

[19] = biological target: Androgen receptor (Homo sapiens) (UniProt P10275); experiment: qHTS assay to identify small molecule agonists of the androgen receptor (AR) signaling pathway (AID 743036; active = well fitted activation curve with a large enough effect in the signal ratio in the repeat runs, with a control signal flat, not every such curve was filed as active; the % refers to the signal ratio)
Outline: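 Fluorescence from a beta-lactamase FRET substrate served as read-out in AR-UAS-bla GripTite HEK293 cells. Cells were treated with DMSO-dissolved compounds for 16 h at 37C, then with LiveBLAzer B/G substrate for 2 h at room temperature.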

[20] = biological target: Androgen receptor (Homo sapiens) (UniProt P10275); experiment: qHTS assay to identify small molecule agonists of the androgen receptor (AR) signaling pathway using the MDA cell line (AID 743040; also: nearly all actives have a fitted effect of over 20% in size)
Outline: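 Luminescence from ONE-Glo, read after 30 min at room temperature, reflects MMTV-driven luciferase in MDA-kb2 cells (AR- and GR-responsive). Treatment lasted 16 h at 37C, 0% CO2.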
% is scaled to controls: 0 for no effect and ±100 for the full control effect.

Chain of Androgen receptor (Homo sapiens) (P10275 whole entry, looked up): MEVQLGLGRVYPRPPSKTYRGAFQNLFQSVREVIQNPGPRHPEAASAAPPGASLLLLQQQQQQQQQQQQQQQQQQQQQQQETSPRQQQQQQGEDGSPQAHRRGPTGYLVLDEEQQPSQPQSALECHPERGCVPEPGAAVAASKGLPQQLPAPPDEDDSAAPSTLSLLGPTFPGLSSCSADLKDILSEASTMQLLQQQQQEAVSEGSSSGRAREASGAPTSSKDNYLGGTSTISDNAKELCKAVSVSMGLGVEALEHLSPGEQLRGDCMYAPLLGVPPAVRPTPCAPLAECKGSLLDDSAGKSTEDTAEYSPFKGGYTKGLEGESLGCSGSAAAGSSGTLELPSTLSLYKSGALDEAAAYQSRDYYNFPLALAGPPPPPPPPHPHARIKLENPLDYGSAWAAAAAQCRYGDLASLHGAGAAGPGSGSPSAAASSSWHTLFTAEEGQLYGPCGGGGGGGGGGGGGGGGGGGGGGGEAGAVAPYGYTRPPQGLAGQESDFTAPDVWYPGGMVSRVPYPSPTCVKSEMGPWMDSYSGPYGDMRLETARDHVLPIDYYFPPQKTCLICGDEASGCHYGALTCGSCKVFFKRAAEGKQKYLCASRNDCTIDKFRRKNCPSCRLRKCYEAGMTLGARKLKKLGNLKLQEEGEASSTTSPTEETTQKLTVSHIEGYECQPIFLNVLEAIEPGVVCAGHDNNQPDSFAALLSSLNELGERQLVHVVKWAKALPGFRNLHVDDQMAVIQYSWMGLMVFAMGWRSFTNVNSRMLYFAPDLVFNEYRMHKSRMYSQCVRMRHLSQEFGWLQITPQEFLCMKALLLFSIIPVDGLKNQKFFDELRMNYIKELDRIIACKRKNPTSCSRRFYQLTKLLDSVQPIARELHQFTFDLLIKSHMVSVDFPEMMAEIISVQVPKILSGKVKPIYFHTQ
Chain of Glucocorticoid receptor (Homo sapiens) (P04150 whole entry, looked up): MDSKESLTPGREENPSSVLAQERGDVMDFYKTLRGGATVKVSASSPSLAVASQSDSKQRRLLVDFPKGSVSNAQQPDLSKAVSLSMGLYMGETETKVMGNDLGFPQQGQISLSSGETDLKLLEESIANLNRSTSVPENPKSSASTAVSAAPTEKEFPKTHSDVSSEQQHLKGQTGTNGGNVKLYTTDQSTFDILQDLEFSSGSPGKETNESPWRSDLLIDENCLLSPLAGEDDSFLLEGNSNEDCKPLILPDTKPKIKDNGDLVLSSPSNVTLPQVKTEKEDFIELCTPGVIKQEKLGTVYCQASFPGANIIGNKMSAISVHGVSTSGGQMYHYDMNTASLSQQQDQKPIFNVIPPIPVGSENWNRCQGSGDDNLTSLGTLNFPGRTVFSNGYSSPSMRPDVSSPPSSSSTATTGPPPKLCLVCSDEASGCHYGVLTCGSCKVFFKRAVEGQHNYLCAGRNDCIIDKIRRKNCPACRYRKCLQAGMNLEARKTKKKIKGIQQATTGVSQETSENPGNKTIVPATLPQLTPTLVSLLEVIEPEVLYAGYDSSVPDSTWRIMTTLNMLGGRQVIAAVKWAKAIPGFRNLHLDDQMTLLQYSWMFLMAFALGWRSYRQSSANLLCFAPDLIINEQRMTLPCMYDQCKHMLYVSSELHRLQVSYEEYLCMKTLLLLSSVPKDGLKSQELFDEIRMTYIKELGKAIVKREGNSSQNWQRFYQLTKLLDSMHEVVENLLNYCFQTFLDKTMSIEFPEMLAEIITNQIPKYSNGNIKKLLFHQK

c1cncc([C@@H]2CCCCN2)c1
inactive: outcome [1] | outcome [2] | outcome [3] | outcome [4] | outcome [5] | outcome [6] | outcome [7] | outcome [8] | Potency [9] | Potency [10] | Potency [11] | Potency [12] | Potency [13] | Potency [14] | Potency [15] | Potency [16]

CC(C)[N+](C)(CCC(C(N)=O)(c1ccccc1)c1ccccc1)C(C)C
inactive: fluorescence, % of fluorescein [1] 0.0067% [at 18.6 µM] | fluorescence, % of fluorescent control [2] 0.0496% [at 18.6 µM] | activity change [3] -0.0088% [at 18.6 µM] | fluorescence, % of fluorescent control [4] 0.0889% [at 18.6 µM] | fluorescence, % of Rose Bengal [5] 0.379% [at 18.6 µM] | fluorescence, % of fluorescent control [6] -0.0402% [at 18.6 µM] | fluorescence, % of fluorescein control [7] 0.0122% [at 18.6 µM] | fluorescence, % of fluorescent control [8] -0.0322% [at 18.6 µM] | Potency [9] | Potency [10] | Potency [12] | Potency [17] | Potency [13] | Potency [14] | Potency [15]

Cl/C=C/CCl
inactive: outcome [1] | outcome [2] | outcome [3] | outcome [4] | outcome [5] | outcome [6] | outcome [7] | outcome [8] | Potency [9] | Potency [11] | Potency [12] | Potency [17] | Potency [13] | Potency [14] | Potency [15] | Potency [16]

O=c1[nH]oc2c1CCNC2
inactive: outcome [1] | outcome [2] | outcome [3] | outcome [4] | outcome [5] | outcome [6] | outcome [7] | outcome [8] | Potency [9] | Potency [10] | Potency [11] | Potency [12] | Potency [13] | Potency [14] | Potency [15] | Potency [16]

ClCCCCl
inactive: outcome [1] | outcome [2] | outcome [3] | outcome [4] | outcome [5] | outcome [6] | outcome [7] | outcome [8] | Potency [9] | Potency [11] | Potency [12] | Potency [17] | Potency [13] | Potency [14] | Potency [15] | Potency [16]

CN(C)CCN(C)C
inactive: outcome [1] | outcome [2] | outcome [3] | outcome [4] | outcome [5] | outcome [6] | outcome [7] | outcome [8] | Potency [9] | Potency [11] | Potency [12] | Potency [17] | Potency [13] | Potency [14] | Potency [15]

CNC(=O)Oc1cc(C)c(N(C)C)c(C)c1
inactive: outcome [1] | outcome [2] | outcome [3] | outcome [4] | outcome [5] | outcome [6] | outcome [7] | outcome [8] | Potency [9] | Potency [10] | Potency [11] | Potency [14] | Potency [15] | Potency [16]

C=CC(=O)OCCN(C)C
inactive: outcome [1] | outcome [2] | outcome [3] | outcome [4] | outcome [5] | outcome [6] | outcome [7] | outcome [8] | Potency [9] | Potency [10] | Potency [12] | Potency [13] | Potency [14] | Potency [15]

O=C/C=C/c1ccco1
inactive: outcome [1] | outcome [2] | outcome [3] | outcome [4] | outcome [5] | outcome [6] | outcome [7] | outcome [8] | Potency [9] | Potency [10] | Potency [12] | Potency [13] | Potency [14] | Potency [18] | outcome [19] | outcome [20] | Potency [15] | Potency [16]
